# Screens: PubChem, National Center for Advancing Translational Sciences (NCATS)
# This is a sample that favours compounds with a hit; in the whole collection about 12% have one here.
# Pf growth 48h = inhibits P. falciparum growth in the first generation, 48 h. Potency, µM (highest dose often 28.7 µM), usual class: inhibitors. 5.9% of 310,000 active. P. falciparum luciferase growth in erythrocytes, 48 h. AID 504832
#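 In quantitative HTS format, infected erythrocytes bearing luciferase-reporter parasites were treated for a single generation at 37 C. Luminescence after adding detection reagent served as the growth measure.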
# Pf growth 96h = P. falciparum growth inhibition at 96 hour, primary screen for plastid delayed-death inhibitors; P. falciparum luciferase reporter growth, 96 h; AID 504834; 6.9% of 320,000 active; Potency, µM (titrated, usually from 28.7 µM), most hits filed as inhibitors
#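 Delayed-death screen, second-generation endpoint: infected erythrocytes, 2% hematocrit, 0.05% parasitemia final; 96 hours at 37 C, 5% CO2; luciferase detection reagent; luminescence decrease equals reduced growth.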
# Sm TGR inh = S. mansoni TGR enzyme inhibition | 3% of 360,000 active | Q962Y6 | Potency, µM (titrated, usually from 114 µM), actives largely listed as inhibitors | purified TGR, DTNB reduction, TNB absorbance 405 nm; note: nearly all actives have a fitted effect of over 60% in size
#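 TGR 20 nM + NADPH 100 uM (dispensed conc.), cpd preinc 15 min RT; start with NADPH (500 uM addition) then DTNB (15 mM addition). Kinetic TNB absorbance, 405 nm filter. Four-parameter Hill fit across titration.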
# SARS PLP yeast = inhibitors of SARS-CoV papain-like protease in yeast; S. cerevisiae expressing SARS-CoV PLpro, growth rescue; Potency, µM (doses to about 32.9 µM), actives largely listed as activators; 0.19% of 330,000 active; AID 485353; calls by dose curve; note: nearly all actives have a fitted effect of over 55% in size
# Numbers stand for hits; 0 = inactive; ? = inconclusive; - = no result shown; [ ] = dose if it differs, or a comment. Unless noted, calls come from the whole dose curve; as a rule, active = well fitted curve in the direction sought with a large enough effect; inconclusive = small, poorly fitted or top-dose-only effect, or another doubt; inactive = no such curve, though single readings can be large; an effect the other way counts as inactive or inconclusive.
SMILES,Pf growth 48h,Pf growth 96h,Sm TGR inh,SARS PLP yeast
Cc1c(C(=O)Nc2c(F)cccc2F)sc2ncn(Cc3ccccc3F)c(=O)c12,-,-,0,-
Cc1cccc(CNC(=O)Cn2nc(C)c3nn(-c4ccc(Cl)cc4)c(C)c3c2=O)c1,-,-,0,-
O=C(NC1CCCC1)C(c1ccc(Cl)cc1)N(Cc1ccc(F)cc1)C(=O)CCl (stereo not drawn),0,0,7.08µM,0
COC(=O)c1sccc1NC(=O)c1cc(-c2cc(C)ccc2C)nc2ccccc12,?,?,0,0
CC(Oc1cccc(Cl)c1)C(=O)Nc1cc(S(=O)(=O)N2CCCCC2)ccc1N1CCOCC1 (stereo not drawn),10µM,10µM,0,-
COc1ccc(Nc2nc(N)c([N+](=O)[O-])c(N3CCCC3)n2)cc1,?,13.1µM,0,0
COc1ccc2c(c1)c(C(=O)CNc1nc(C)cs1)c(C)n2C,?,2.9µM,0,0
CC(C)(C)N1C(=O)[C@H]2[C@@H](c3ccc(Br)cc3)N3C(=O)N(c4ccccc4)C(=O)[C@@]3(Cc3ccccc3)[C@H]2C1=O,?,?,0,0
Cc1cccn2c(=O)c3cc(S(=O)(=O)c4ccccc4)c(=N)n(Cc4ccco4)c3nc12,?,0,0,0
Cc1ccc(CNC(=O)c2sc3nc4n(c(=O)c3c2C)CCCC4)cc1,-,-,56.2µM,-
COc1ccc(CNC(=O)CN(CC2CCCO2)C(=O)CNS(=O)(=O)c2ccc(F)cc2)cc1 (stereo not drawn),0,10µM,0,0
CCOc1ccccc1NC(=O)CSc1nnc2[nH]c(=O)cc(C)n12,-,-,0,-
O=C(CC1C(=O)NCCN1Cc1ccoc1)NCc1cccc(OC(F)(F)F)c1 (stereo not drawn),0,0,25µM,0
O=C(Nc1cccc([N+](=O)[O-])c1)c1ccc(CN2CCOCC2)cc1,0,12µM,0,0
COc1ccc([N+](=O)[O-])c(S(=O)(=O)c2ccccc2)n1,0,?,0.1µM,0
O=[N+]([O-])C(=C1Nc2ccccc2N1)/C(Cl)=C(/Cl)Br,0,0,6.3µM,0
COc1ccc(OC)c(NC(=O)CN2C(=O)C3(OCCCO3)c3ccccc32)c1,0,5.2µM,0,0
O=C(CCc1ccc(Oc2cc([N+](=O)[O-])cc([N+](=O)[O-])c2)cc1)N1CCCCC1,12µM,?,0,0
Clc1ccc(CSc2nnc(-c3ccncc3)s2)cc1,?,0,0,0
Cc1nc(N2CCN(Cc3nc4ccccc4[nH]3)CC2)c2oc3ccccc3c2n1,?,5.9µM,0,0
CCOc1cc2c3c(c1)C(C)=CC(C)(C)N3C(=O)C2=O,0,0,0,0
COc1ccc(/C=C/CN2CCC(Oc3ccc(C(=O)N4CCCCC4)cc3)CC2)cc1,?,?,0,0
CC1Oc2ccccc2N(Cc2ccc(F)cc2)C1=O (stereo not drawn),0,0,0,0
CCC(C)C(=O)Nc1nc(C)c(-c2csc(Nc3cc(OC)ccc3OC)n2)s1 (stereo not drawn),2.33µM,9.28µM,0,0
Cn1c(=O)c2c(nc(CN3CCN(c4ccccc4)CC3)n2Cc2ccccc2Cl)n(C)c1=O,6.6µM,?,0,0
SMILES,Pf growth 48h,Pf growth 96h,Sm TGR inh,SARS PLP yeast
COc1cccc(CNC(=O)CCC2CCCN(C(=O)c3csc(C(C)C)n3)C2)c1 (stereo not drawn),0,13µM,0,0
CCCNC(=O)c1cnc2c(-c3ccc(OCC)c(OCC)c3)c(C)nn2c1-c1ccccc1,-,-,0,-
O=C1CC(N2CCCc3ccccc32)C(=O)N1c1ccccc1 (stereo not drawn),0,12µM,25µM,0
COCC1CCN(C(=O)c2oc3c(F)cccc3c2C)C1 (stereo not drawn),?,?,0,0
CSc1ncc(C(C)=O)c(C)n1,0,0,0,0
Cc1ccc(C(=O)N2CCN(c3ccc(NC(=O)c4ccc(Br)o4)cc3)CC2)cc1,10.4µM,-,0,0
Cc1nn(Cc2ccccc2)c(N)c1C#N,0,12µM,0,0
Cc1ccc(NC(=O)CN2C(=O)CSc3ccc(S(=O)(=O)N4CCCC4)cc32)c(C)c1,-,-,0,-
O=C(COC(=O)c1ccc(NS(=O)(=O)c2cccs2)cc1)NCc1ccco1,0,0,11.2µM,0
Clc1ccc(/C=C\c2nccc3c2[nH]c2ccccc23)cc1,4.65µM,0,0,0
COCc1c(Br)c(C)nc(OCC(=O)N/N=C/c2cc(C)n(-c3ccc([N+](=O)[O-])cc3)c2C)c1C#N,12µM,?,0,0
CC(Sc1nnc(-c2ccccc2)c(-c2ccccc2)n1)C(=O)N1CCc2ccccc21 (stereo not drawn),0,7.38µM,0,0
Cn1c(=O)c2c(nc(CN3CCc4ccccc4C3)n2Cc2ccc(Cl)cc2)n(C)c1=O,0,0,0,0
COc1ccc(CCNC(=S)c2ccccc2)cc1OC,4.65µM,5.22µM,0,0
CN(C)CCNC(=O)C1CCN(c2ncnc3c2nc2n3CCCCC2)CC1,-,-,0,-
CCCCCCCN(C(=O)CCl)c1cccc(C)c1,0,?,?,0
Cc1ccc(S(=O)(=O)N(C)c2ccc(C(=O)Nc3cccc(C)n3)cc2)cc1,0,0,0,0
CC(C)c1cccc(C(C)C)c1OC(=O)[C@H]1OC(c2ccc(Br)cc2)=C[C@@H]1c1ccc(Br)cc1,?,?,0,0
CC(C)c1ccc(OCC(=O)Nc2cc(-c3ccccc3)no2)cc1,-,-,0,-
Cc1n(Cc2ccccc2)c2cc([N+](=O)[O-])ccc2[n+]1Cc1ccccc1,?,?,0,0
O=C(N/N=C/c1cccc(Oc2ccccc2)c1)c1ccncc1,0,3.7µM,0,0
COc1ccc(NC(=O)c2ccc3oc(=O)c(S(=O)(=O)c4ccc(C)cc4)cc3c2)cc1OC,-,-,0,-
Cc1ccc(N(C(=O)c2snc(C(N)=O)c2N)C(C(=O)NC2CCCC2)c2ccco2)cc1 (stereo not drawn),13µM,0,40µM,0
Cc1cc2n(n1)CCCN2C(=O)Nc1ccc(Cl)cc1,-,-,0,-
Cc1cc(C)c(S(=O)(=O)Nc2ccc(N(C)C)cc2)c(C)c1-n1cnnn1,0,0,0,0
SMILES,Pf growth 48h,Pf growth 96h,Sm TGR inh,SARS PLP yeast
CCOc1cc(CNn2cnnc2)cc(Br)c1OCC(=O)NC(C)(C)C,0,?,0,0
CCOc1ccc(NC(=O)C2CCCN(S(=O)(=O)c3cnc[nH]3)C2)cc1 (stereo not drawn),0,0,0,0
CCOC(=O)CC(=O)CSc1nc(-c2cccnc2)ccc1C#N,10.4µM,-,0,0
COC(=O)[C@]1(CC(C)C)N[C@H](c2ccc(-c3cccc(Cl)c3)cc2)[C@@H]2C(=O)N(C)C(=O)[C@@H]21,2.6µM,1.3µM,0,0
Cc1[nH]c2ccc(C(=O)OC(C)C(=O)NC3CCCCC3C)cc2c1C (stereo not drawn),4.65µM,?,0,0
O=c1[nH]c2cc3c(cc2cc1CN(CC1CCCO1)S(=O)(=O)c1ccc(Cl)cc1)OCCO3 (stereo not drawn),0,11.7µM,0,0
Cc1ccc(CCNC(=O)CC2Oc3ccc(C)cc3NC2=O)cc1 (stereo not drawn),0,0,0,0
COc1ccc(NC(=O)/C(Cl)=C(/Cl)S(=O)(=O)Cc2ccccc2)cn1,-,0,10µM,0
CCCc1nnc(SCC(=O)Nc2cccc(C(F)(F)F)c2)o1,0,0,0,0
COC(=O)c1ccc(NC(=O)CCc2c(C)nc3c(c(C)nn3C(C)(C)C)c2C)cc1,-,-,0,-
COc1ccc(-c2cc(C(C)=O)c(C)n2CCC(=O)Nc2ccc(C)cc2Cl)cc1,-,-,0,-
